Experimental data from the supplement of paper PMC10105736.
Unmarked numbers belong to inactive results.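 How the source made its calls: active = MAPPIT score above the 99th percentile of random reference set scores in the same batch; inactive = at or below it.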

Experiments:
Assay in all cases: MAPPIT interaction score (arbitrary units); higher = stronger binary interaction signal, active = hit call of the paper
Or49b = conditions: MAPPIT configuration: N-N; pair source set: DPIM
Su(var)2-10 = conditions: MAPPIT configuration: N-N; pair source set: DPIM
Not3 = conditions: MAPPIT configuration: N-N; pair source set: Finley_Y2H
Nup107 = conditions: MAPPIT configuration: N-C; pair source set: screen_4
dgt6 = conditions: pair source set: Lit-BM-16
Nup50 = conditions: MAPPIT configuration: N-N; pair source set: DPIM
Nup153 = conditions: MAPPIT configuration: N-N; pair source set: DPIM
Pen = conditions: MAPPIT configuration: N-N; pair source set: Lit-BM-16
Nup62 = conditions: MAPPIT configuration: N-N; pair source set: Finley_Y2H
PHDP = conditions: MAPPIT configuration: N-N; pair source set: Curagen_low_conf
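Further: HEK293T cells with Epo stimulation, STAT-responsive firefly luciferase reporter, fold induction versus unstimulated cells divided by the larger fold induction of two negative controls lacking either bait or prey.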

B1: Atx2 (protein)
chain: MNNNSKRKTRPTGGGASGGISRYNSNDNSLRPTNNKAGAGGGNGGAAVRPSAQGVYNNTFFMHSATALVGSVVEVRLRSGNIYEGVFRTFSGNFDIALELPACIKSKNLPEEGKVPKHIIFPADTVVTIVAKDFDSQYATAGAFQTDGAISDKCNGARPDEKELEPWDSGANGDIDIELDSAANGWDPNEMFRKNENTFGVTSTFDDSLASYTVPLDKGDSLEFKEAEAKAEKLAAEIENNPTCRDRLDLENGDEEALFAAVERPSTEQDQRGDRGDRERNDRDREREERDRDRDRDRGNKPRGAGDFQLRETMSSDRYITKQTRSITGPQLSHVGMSSQGSGRDRDTRGDGSMMMQSGGGSGQGGSTQSTAALMLAGGLKGVGPAPSANASADSSSKYSGGSMVKRKTVPQGGKVMRNNVPTGGSNVSVSQGGNGNSVGQNKGGYQPSMGMPSQYSYQGNSQIMHGSSQYRNQSHMGGANKLNGDSNANTNKPLPQRQMRQYQGSQSNSSLNYGGEPQSLGKPVHGSHGGHPGQNSNSPPLQTAGPQQQQQQQQQQQQQQQQQQPPQQQQHQNIQPQGQNTQPARQVRTRDNQMQELRQFGQDFQLAPSNTSPPQQQQQQQQQQQQHQVQQQQQRALQQSASPPQQQQQQQQQQQHVVLHQVPQTHLHQAALSQPHYVPQQQPQQAPLPQQQHVPHHMQQKAQQQQLVETQHQHVQKQHQSQPQVQQPPPQLLQDPSQQPLPIYHTMPPPQTSPVVVTSPVLLEQPPPQPMPVVQQQQTQQLATPKPEVSPAPPSSNTTTPTGIASTPTAGVIASAGSEKTTPAAPTPTSNSATVPTGTAATAGGATGTTPVVKKHVLNPSAKPFTPRGPSTPNPSRPHTPQTPVPMTNIYTTTGGHVPPAANQPIYVMQPQHPFPPQTHPQAGQPPRLRRSNYPPMAASQMHVSASAATGQPLITAGPIPQFIQYGHAPHQQQFQSHTYAPMQMRVYPDQPQQLQFMTQTPQSTTPSPGQPHQQFHPPPQPSPAGGGPQPAFTPPTQAATYQLMCVHPQSLLANHYFPPPTPQHPQQNQQQYQIVMQQHQPQ
- MAPPIT interaction score (Or49b): -0.465
- MAPPIT interaction score (Su(var)2-10): 0.0668

B2: Rga (protein)
chain: MANLNFQQPPRSIANAALAGRTTGGFGGSSLAGHVTPTSGMFQTDFANSYPGTANYGQAPQQQQQQQQQPQLSPNRNAQLSVGGPAISSGNRNANLFGQRQFVERRAMQGLGSGPMSNMGNFMQTGRGGYGTGGGGGGPLNNFHVFGGGGGSDTSTPALLDPTEFPSLTNARGQNDQTLPQSNPLQPPGSKPYGNFFTSFGMVKQPTSEQSEFTMSNEDFPALPGTQNSDGTTNAVGSVAGTGGSGGASTENHLDGTEKPMNSIVVSGSASGSSGSNVGVVGGNGLGAVGSGIGGLAVGGGGGAGSSGGGGVGGNAASGVVGGSHVGLVGSNSGIGGVNSVPNSNAMMGVGGGLGSGSGSSGSGAGGEHLNDNSSNDKLVKSGVQTSPDGKVTNIPATMVNNQFGMVGLLTFIRAAETDPNLVTLSLGTDLTGLGLNLNSQESLHTTFAGPFVAQPCRAQDVEFNVPPEYLINFAIRDKLTAPVLKKLQEDLLFFLFYTNIGDMMQLMAAAELHSREWRYHVEEKIWITRIPGIDQYEKNGTKERGTFYYFDAQSWKRLSKVFQIDPEKLDKCPNISAFMNGQSV
- MAPPIT interaction score (Not3): 0.172

B3: dgt4 (protein)
chain: METPPTPTTTTPPSLTTEGTMDDIQYLLHLEAMRRFQEDSRNVKRQVEEQVRIWLDAKCEYQRDFGRLARLLKCGALQAAVDAHRVSDVNQVDQAAKDIASLRSKLGSDLRPAILDSNDVKQCLEHLNTTHKPRLNLCRQQREFAQNQEALRSLRTAVDGLENGMEMGMIQAMDRLVEDLLPPRETNN
- MAPPIT interaction score (Nup107): 1.57
- MAPPIT interaction score (dgt6; MAPPIT configuration: N-C): 1.64
- MAPPIT interaction score (dgt6; MAPPIT configuration: N-N): 4.36 (active)

B4: Nubp2 (protein)
chain: MLDKVKNVIVVLSGKGGVGKSTVSTQLSLALRKNGFKVGLLDIDLCGPSVPYLLGLEGRDIFQCDDGWVPVYTDESQTLAVMSIGFLLKNREDPVIWRGPKKTMMIRQFLTDVRWDELDYLIIDTPPGTSDEHITVMECLKEVGCHGAIIVTTPQEVALDDVRKEITFCKKTGINILGIVENMSGFVCPHCTSCTNIFSSNGGVSLATYAQVPHLGTLPIDPRVGILAGTTTSVLDELPDSTTAEVLTHIVEKLKTMLVS
- MAPPIT interaction score (Nup50): -0.182

B5: Nup50 (protein)
chain: MAGKRQATSNLNHENWDLEEEPEERGTFRTATEEELKTRVIKKARRKIAGGSSAAEEDGAEEKTAEPKSVFSGFSGFGKPAASPAAGSPFSFLANVTAPATTSSSEPKKSAFSFGFSSSSSSADRPVSTSICGTASTSSTAPSPLPAKESTSTVDGAKPTTSIFGNISAAKKESSEAKTSSSSTSLTSTMETSEYRESVADLNRSVIKFLQDQMGKSPYCILTPVFKNYDEHLKDLQDEESARTNSTKSKTAQARSQEPVAKVSRASSPPKAATTFTFGKPSAPIGASVSPLAKKPNCTITSGGTTTTTATPLVSFGSTASFTAPVPSSSSIFSLTAKPTGEAKSDDTPKSSIFSFGAKDTTTKKDEPNFSAPKTNGFSFGLKSNNDDKPSTSLFAGFGKAPGGAGDGAKGFSFTNSATPFSLGNIHPPAAAAAPAEEEKEEDTPPKVEFKQVVEDDAIYSKRCKVFIKKDKDFGDRGVGTLYLKPVKDSEKIQLLVRADTNLGNILVNLILSKGIPCQRMGKNNVLMVCVPTPEDSKATSLLLRVKTGDEADDLLEKIKEHIK
- MAPPIT interaction score (Nup153): 0.802
- MAPPIT interaction score (Pen): 3.66 (active)

B6: Nup54 (protein)
chain: MSFFGSNTSLGATSTPAKTTGGLFGSPFGGTAATSQPAPAFGAQATSTPAFGAQPATSAFGAGSAFGATAAAPAFGAATGTSAFGGSAFGSTPAFGAATTTTAGTGLGGGGFGGFGAAPATSQAGLFGAPATSAAPPAFSGFGQQAAASTAPASGFSGFGTTTTSAPAFGGFGTSQSTGFGGGAFGSTFGKPANTTVTPGFGGFGGTSFMLGQPQQQPAPISADEAFAQSILNVSIFGDERDKIVAKWNYLQATWGTGKMFYSQSAAPVDITPENVMCRFKAIGYSRMPGKDNKLGLVALNFCRELSAVKPHQQQVIQTLHSLFGSKPNMLVHIDSIKELENKKCQIVIYVEEKLQHAPNESKRILATELSNYLNQATLKPQLNNLGVVEALALVLPDEDQLREYLENPPRGVDPRMWRQANSDNPDPTLYIPVPMVGFNDLKWRVKCQEQETDTHALYIKKVESELTELKKRHATATAKILEHKRKLAELSHRILRIIVKQECTRKVGTSLTPEEEALRTKLQNMLAVVSAPTQFKGRLSELLSQMRMQRNQFAANGGAEYALDKEAEDEMKTFLTMQQRAMEVLSDTVNKDLRALDVIIKGLPELRQS
- MAPPIT interaction score (Nup62): 5.79 (active)
- MAPPIT interaction score (PHDP): -0.274
